# Source: PubChem BioAssay AID1159580 (chemical genetic matrix, 2015)
# The whole screen tested about 5,500 compounds, of which about 2,000 (36%) were called active. Another 18% or so got no clear call; they are omitted. Some of the results follow. A number with no mark means an inactive call. Rule as the data show it: active = normalized growth mostly below about 0.91 (no sharp cut-off); inconclusive = no clear call, values can overlap the other calls; inactive = mostly above about 0.92.
# Experiment: chemical genetic growth profiling, strain panel (AID 1159580);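 also: tested at 20 µM; growth read once vehicle control cultures reached saturation at 30 °C; 1 = growth at the plate median or of vehicle wells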
# Conditions: S. cerevisiae deletion strains, growth OD
# [1] = locus YDL101C, strain DUN1, stronger effect = lower value
# [2] = locus YHR030C, strain SLT2, stronger effect = lower value
structure (smiles),measurement,setting,value
Cc1onc(-c2ccc(Cl)cc2)c1-c1ccnn1C(=O)NC(C)C,normalized growth,"locus YAL013W, strain DEP1, stronger effect = lower value",0.966
same,normalized growth,"locus YBR229C, strain ROT2, stronger effect = lower value",0.932
same,normalized growth,"locus YCL061C, strain MRC1, stronger effect = lower value",0.963
same,normalized growth,[1],0.974
same,normalized growth,"locus YDR150W, strain NUM1, stronger effect = lower value",0.96
same,normalized growth,"locus YEL061C, strain CIN8, stronger effect = lower value",0.94
same,normalized growth,"locus YGR078C, strain PAC10, stronger effect = lower value",0.92 (active)
same,normalized growth,[2],0.918
same,normalized growth,"locus YHR087W, strain rtc3, stronger effect = lower value",0.906 (active)
same,normalized growth,"locus YJR043C, strain POL32, stronger effect = lower value",0.949
same,normalized growth,"locus YJR075W, strain HOC1, stronger effect = lower value",0.73 (active)
same,normalized growth,"locus YKL190W, strain CNB1, stronger effect = lower value",0.906 (active)
same,normalized growth,"locus YLR039C, strain RIC1, stronger effect = lower value",0.989
same,normalized growth,"locus YLR058C, strain SHM2 (second series), stronger effect = lower value",0.92 (active)
same,normalized growth,"locus YLR085C, strain ARP6, stronger effect = lower value",0.591 (active)
same,normalized growth,"locus YLR262C, strain YPT6, stronger effect = lower value",1.02
same,normalized growth,"locus YML094W, strain GIM5, stronger effect = lower value",0.964
same,normalized growth,"locus YMR219W, strain ESC1, stronger effect = lower value",0.933 (active)
same,normalized growth,"locus YMR263W, strain SAP30, stronger effect = lower value",0.951
same,normalized growth,"locus YNL153C, strain GIM3, stronger effect = lower value",0.964
same,normalized growth,"locus YNL298W, strain CLA4 (second series), stronger effect = lower value",0.836 (active)
same,normalized growth,"locus YNL322C, strain KRE1, stronger effect = lower value",0.921 (active)
same,normalized growth,"locus YNR030W, strain Alg12, stronger effect = lower value",0.804 (active)
same,normalized growth,"locus YPL055C, strain LGE1, stronger effect = lower value",0.835
same,normalized growth,"locus YPL241C, strain CIN2, stronger effect = lower value",0.789 (active)
same,normalized growth,"locus YPR135W, strain CTF4, stronger effect = lower value",0.71
Cc1cc(Cl)ccc1NNC(=O)c1sccc1Br,normalized growth,"locus YAR019C, strain CDC15, stronger effect = lower value",0.928
same,normalized growth,"locus YBL105C, strain PKC1, stronger effect = lower value",0.925
same,normalized growth,"locus YBR135W, strain CKS1, stronger effect = lower value",0.927
same,normalized growth,"locus YBR136W, strain MEC1, stronger effect = lower value",0.921
same,normalized growth,"locus YBR160W, strain CDC28, stronger effect = lower value",0.918
same,normalized growth,"locus YDL017W, strain CDC7, stronger effect = lower value",0.928
same,normalized growth,"locus YDL028C, strain MPS1, stronger effect = lower value",0.929
same,normalized growth,[1],0.917
same,normalized growth,"locus YDL108W, strain KIN28, stronger effect = lower value",0.932
same,normalized growth,"locus YDL132W, strain cdc53, stronger effect = lower value",0.918
same,normalized growth,"locus YDL214C, strain PRR2, stronger effect = lower value",0.872
same,normalized growth,"locus YDR052C, strain DBF4, stronger effect = lower value",0.931
same,normalized growth,"locus YDR054C, strain cdc34, stronger effect = lower value",0.908
same,normalized growth,"locus YDR226W, strain ADK1, stronger effect = lower value",0.922
same,normalized growth,"locus YDR477W, strain SNF1, stronger effect = lower value",0.871
same,normalized growth,"locus YER123W, strain YCK3, stronger effect = lower value",0.81
same,normalized growth,"locus YER133W, strain GLC7, stronger effect = lower value",0.851
same,normalized growth,"locus YFL009W, strain cdc4, stronger effect = lower value",0.925
same,normalized growth,"locus YFL029C, strain CAK1, stronger effect = lower value",0.921
same,normalized growth,"locus YFR003C, strain YPI1, stronger effect = lower value",0.924
same,normalized growth,"locus YFR019W, strain FAB1, stronger effect = lower value",0.895
same,normalized growth,"locus YFR028C, strain CDC14, stronger effect = lower value",0.924
same,normalized growth,"locus YGR040W, strain KSS1, stronger effect = lower value",0.844
same,normalized growth,"locus YGR052W, strain FMP48, stronger effect = lower value",0.908
same,normalized growth,"locus YGR092W, strain DBF2, stronger effect = lower value",0.784
same,normalized growth,[2],0.489 (active)
same,normalized growth,"locus YHR079C, strain IRE1, stronger effect = lower value",0.862
same,normalized growth,"locus YHR082C, strain KSP1, stronger effect = lower value",0.879
same,normalized growth,"locus YHR205W, strain SCH9, stronger effect = lower value",0.844
same,normalized growth,"locus YIL147C, strain SLN1, stronger effect = lower value",0.928
same,normalized growth,"locus YJL095W, strain BCK1, stronger effect = lower value",0.714
same,normalized growth,"locus YJL128C, strain PBS2, stronger effect = lower value",0.895
same,normalized growth,"locus YJL157C, strain FAR1, stronger effect = lower value",0.85
same,normalized growth,"locus YJR016C, strain ILV3, stronger effect = lower value",0.935
same,normalized growth,"locus YJR066W, strain TOR1 (second series), stronger effect = lower value",0.862
same,normalized growth,"locus YJR066W, strain TOR1, stronger effect = lower value",0.886
same,normalized growth,"locus YKL048C, strain ELM1, stronger effect = lower value",0.896
same,normalized growth,"locus YKL067W, strain YNK1, stronger effect = lower value",0.873
same,normalized growth,"locus YKL101W, strain HSL1, stronger effect = lower value",0.872
same,normalized growth,"locus YKL193C, strain SDS22, stronger effect = lower value",0.92
same,normalized growth,"locus YKL203C, strain TOR2, stronger effect = lower value",0.921
same,normalized growth,"locus YLR113W, strain HOG1, stronger effect = lower value",0.715 (active)
same,normalized growth,"locus YLR133W, strain CKI1, stronger effect = lower value",0.849
same,normalized growth,"locus YLR403W, strain SFP1, stronger effect = lower value",0.838
same,normalized growth,"locus YML070W, strain DAK1, stronger effect = lower value",0.842
same,normalized growth,"locus YMR001C, strain CDC5, stronger effect = lower value",0.918
same,normalized growth,"locus YMR205C, strain PFK2 (second series), stronger effect = lower value",0.87
same,normalized growth,"locus YMR277W, strain FCP1, stronger effect = lower value",0.921
same,normalized growth,"locus YNL006W, strain LST8, stronger effect = lower value",0.925
same,normalized growth,"locus YNL020C, strain ARK1, stronger effect = lower value",0.862
same,normalized growth,"locus YNL161W, strain CBK1, stronger effect = lower value",0.923
same,normalized growth,"locus YNL183C, strain NPR1, stronger effect = lower value",0.851
same,normalized growth,"locus YNL207W, strain RIO2, stronger effect = lower value",0.906
same,normalized growth,"locus YNL222W, strain SSU72, stronger effect = lower value",0.925
same,normalized growth,"locus YNL307C, strain MCK1 (second series), stronger effect = lower value",0.785
same,normalized growth,"locus YOL078W, strain AVO1, stronger effect = lower value",0.916
same,normalized growth,"locus YOL136C, strain PFK27, stronger effect = lower value",0.825
same,normalized growth,"locus YOR061W, strain CKA2, stronger effect = lower value",0.868
same,normalized growth,"locus YOR119C, strain RIO1, stronger effect = lower value",0.92
same,normalized growth,"locus YOR231W, strain MKK1, stronger effect = lower value",0.824
same,normalized growth,"locus YOR329C, strain SCD5, stronger effect = lower value",0.913
same,normalized growth,"locus YPL031C, strain PHO85, stronger effect = lower value",0.867
same,normalized growth,"locus YPL153C, strain RAD53, stronger effect = lower value",0.855
same,normalized growth,"locus YPL204W, strain HRR25, stronger effect = lower value",0.838
same,normalized growth,"locus YPL209C, strain IPL1, stronger effect = lower value",0.911
same,normalized growth,"locus YPL256C, strain CLN2, stronger effect = lower value",0.793 (active)
same,normalized growth,"locus YPR025C, strain CCL1, stronger effect = lower value",0.925
same,normalized growth,"locus YPR106W, strain ISR1, stronger effect = lower value",0.912
same,normalized growth,"locus YPR111W, strain DBF20, stronger effect = lower value",0.919
same,normalized growth,"strain NNK1, stronger effect = lower value",0.915
same,normalized growth,"strain TSCII, stronger effect = lower value",0.92
